# Source: PubChem (several laboratories)
# Hits are enriched below; roughly 5.9% of the tested compounds scored in any of these assays.
# FXN GAA850 act: frataxin GAA850 promoter activation | HEK293 lucGAA850 FXN promoter luciferase reporter, 24 h; percent of 10 µM SAHA response | activation, % at 6 µM | 0.56% of 360,000 active;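 active means activation above the average of all compounds screened plus 3 SD, cutoff fixed separately per campaign, cut at about 7.5% in these data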
# DAX1 inh: inhibitors of human orphan nuclear receptor DAX1 (NR0B1); P51843; HEK293 Gal4-DAX1 luciferase reporter, luminescence; inhibition, % at 6.75 µM; 0.99% of 340,000 active;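 active means inhibition above the mean over all tested compounds plus 3 SD, cut at about 4.2% in these data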;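 further: inhibition shows as a rise in luminescence from relieved DAX1 repression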
# HSF1 activator: increases HSF-1 driven luciferase reporter signal; 1.7% of 300,000 active; AID 504408; activation, % at 9 µM; NIH3T3-HGL HSF-1 luciferase reporter, MG132, 8 h; 100% = twice DMSO control signal;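 active means mean replicate activation of at least 50% with a set share of replicates each reaching 50%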
# HSP90 refold inh: inhibitors of HSP90 luciferase refolding in rabbit reticulocyte lysate | luciferase refolding luminescence, 3 h | inhibition, % at 5.6 µM | 0.91% of 290,000 active | AID 1789;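 active means inhibition above the screen-wide mean plus 3 SD, computed separately per campaign, cut at about 16% in these data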;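 further: inhibitors lower the luminescence because luciferase stays unfolded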
# AHR act: human AHR activation | AHR-responsive luciferase reporter cells, luminescence | P35869 | 2.5% of 320,000 active | activation, % at 5 µM; in the data active means activation above about 47%
# Target sequence (P35869 whole entry, looked up): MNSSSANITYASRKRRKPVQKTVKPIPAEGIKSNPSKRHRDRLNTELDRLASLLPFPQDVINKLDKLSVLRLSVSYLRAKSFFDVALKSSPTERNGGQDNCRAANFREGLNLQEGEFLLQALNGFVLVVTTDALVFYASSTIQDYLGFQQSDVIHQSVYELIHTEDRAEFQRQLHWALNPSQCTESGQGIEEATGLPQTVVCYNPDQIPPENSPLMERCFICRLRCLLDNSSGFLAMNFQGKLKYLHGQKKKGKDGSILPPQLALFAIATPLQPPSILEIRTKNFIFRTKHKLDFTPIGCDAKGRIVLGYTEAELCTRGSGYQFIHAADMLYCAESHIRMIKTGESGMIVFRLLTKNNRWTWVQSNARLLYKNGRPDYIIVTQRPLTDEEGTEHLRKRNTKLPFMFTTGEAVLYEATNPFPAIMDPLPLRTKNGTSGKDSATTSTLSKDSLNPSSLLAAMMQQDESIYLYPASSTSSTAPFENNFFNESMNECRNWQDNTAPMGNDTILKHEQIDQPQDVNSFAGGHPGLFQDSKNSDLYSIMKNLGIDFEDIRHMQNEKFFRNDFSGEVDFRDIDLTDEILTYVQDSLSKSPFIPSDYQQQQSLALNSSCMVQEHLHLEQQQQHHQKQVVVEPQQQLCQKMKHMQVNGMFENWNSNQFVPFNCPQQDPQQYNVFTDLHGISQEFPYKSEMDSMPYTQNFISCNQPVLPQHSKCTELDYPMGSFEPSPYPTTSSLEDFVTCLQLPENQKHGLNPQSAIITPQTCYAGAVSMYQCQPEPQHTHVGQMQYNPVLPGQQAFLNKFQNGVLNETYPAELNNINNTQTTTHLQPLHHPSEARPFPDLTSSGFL
# HSF1 inhib: HSF1 inhibition | NIH3T3-HGL HSE-luciferase, MG132-induced, luminescence 8 h; hits give low values | 0.77% of 300,000 active | activity change, negative = inhibition, % at 7.5 µM (by protocol);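 active means more than half of replicate wells show activity change below -50%, luminescence cut by over half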;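 further: luciferase reports HSF-1 transcriptional activity via heat shock element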
# Numbers stand for hits; n = inactive; u = inconclusive; x = not tested or not shown.
SMILES,FXN GAA850 act,DAX1 inh,HSF1 activator,HSP90 refold inh,AHR act,HSF1 inhib
Fc1ccccc1Nc1nc(N2CCOCC2)nc(N2CCOCC2)n1,n,n,n,n,x,n
CC1(C(=O)NCc2cccc3ccccc23)CCN1C(=O)Cc1ccc(-c2ccccc2)cc1 (stereo not given),n,x,x,x,x,x
NC(=O)c1ccsc1NC(=O)COc1ccccc1,n,n,69.2,n,n,n
O=C(COC(=O)c1ccc(S(=O)(=O)NCc2ccco2)cc1)Nc1ccccc1OC(F)F,n,n,103,n,n,n
O=C1CC(NNc2ccccc2)C(=O)N1c1ccccc1 (stereo not given),n,n,63,n,n,n
CCOc1ccccc1NC(=O)c1cccc2ccccc12,n,n,n,n,74.3,n
COc1cccc(Nc2nc(-c3cccc(N4C(=O)c5ccccc5C4=O)c3)cs2)c1,n,n,n,n,n,n
COc1ccc([C@@H]2C[C@H]3[C@@H](CN2S(=O)(=O)c2ccccc2)C(=O)C[C@@H](c2ccccc2F)N3S(=O)(=O)c2ccc(C)cc2)cc1,n,n,x,x,x,x
CCOc1ccc(NCc2nc3ccccc3n2CCOc2ccccc2)cc1,n,n,n,n,n,-52.4
COc1ccc(C2Nc3ccccc3C(=O)N2c2ccccc2)cc1Cn1cc([N+](=O)[O-])cn1 (stereo not given),n,n,n,n,n,n
Cc1ccc(C(=O)NC(=S)N2CCCCCC2)cc1,n,n,x,x,n,x
Cc1ccc2oc(C(=O)N3CCC(O)(c4cccc(C(F)(F)F)c4)CC3)c(C)c2c1,n,n,75,n,n,n
CCC(C)NC(=O)C1(C)CCC(=O)N1Cc1ccccc1OC (stereo not given),n,n,n,n,n,-74.5
COc1cccc(Nc2ncnc3c2cnn3-c2cccc(C)c2)c1,n,n,n,n,n,n
O=C(O)C(=Cc1cccc([N+](=O)[O-])c1)c1ccccc1,n,n,x,x,x,x
CCc1c(C(=O)N/N=C/c2ccc(OCc3ccc(F)cc3)c(OC)c2)nnn1-c1nonc1N,n,n,57,n,n,n
CCn1nc(C)c(/C=N\NC(=O)c2ccc3c(c2)OCO3)c1C,n,n,n,n,73.5,n
O=C(NCc1ccco1)C(c1cccs1)N(C(=O)Cc1cccs1)c1ccccc1 (stereo not given),n,n,n,n,n,n
CCC(C)NC(=O)CSc1nnc(-c2c[nH]c3ccccc23)o1 (stereo not given),n,n,n,16.7,n,n
Cn1nnnc1SCC(=O)Nc1ccccc1N1CCOCC1,n,n,n,n,n,n
COc1ccccc1/C=N/NC(=O)c1ccc2c(c1)OCO2,n,4.3,n,n,51.2,n
CC(O)(c1ccccc1)c1nc(-c2ccc3c(c2)OCO3)cs1 (stereo not given),n,x,x,x,x,x
CCOC(=O)c1cn(Cc2c(C)c(C)c(C)c(C)c2C)nn1,n,n,n,n,n,n
COc1ccc(CC(=O)Nc2ccc(-c3ccc4nnc(C)n4n3)cc2)cc1OC,n,5.7,n,n,n,n
CC(=O)NCc1ccc(-c2nc3ccccc3s2)cc1,n,n,n,n,n,n
SMILES,FXN GAA850 act,DAX1 inh,HSF1 activator,HSP90 refold inh,AHR act,HSF1 inhib
CCOC(=O)c1c(C)[nH]c(C)c1S(=O)(=O)N(C)CC(=O)Nc1cccc(C)n1,n,n,n,n,n,n
COc1ccc(CNC(C)CCc2ccccc2)cc1 (stereo not given),n,n,n,n,n,-67
Cc1ccc2nc(CSc3nc(C)ccc3C#N)[nH]c2c1,n,n,n,n,n,-58.5
Cc1cc(NC(=O)CSc2nc3ccccc3cc2C#N)no1,n,n,u,n,n,n
CC(=O)c1cc(-c2ccccc2)n(CCC(=O)NC2CCCC2)c1C,n,n,n,n,n,n
CNc1nc(Nc2ccc([N+](=O)[O-])cc2)nc(OCC(F)(F)F)n1,n,n,n,n,62,n
COc1ccc(CCN(C)C(=O)c2c(C)noc2C)cc1OC,n,n,x,x,n,x
COc1ccc(N(C)C(=O)C2CCCN2S(=O)(=O)c2cccc3nsnc23)c(OC)c1 (stereo not given),n,n,n,n,n,n
COc1ccc(-c2cc(C(=O)NCc3ccc(F)cc3)[nH]n2)c(C)c1,n,x,x,x,x,x
Cc1ccc(CCNC(=O)c2nnc(CS(=O)(=O)c3ccccc3)o2)cc1,n,n,n,n,n,n
O=C(Nc1cccnc1)c1ccc(N2CCCC2)c([N+](=O)[O-])c1,n,5.2,n,n,n,n
CC(C)(C)NC(=O)CSc1ncnc2c1nnn2Cc1ccccc1Cl,n,n,112.3,n,n,n
Cc1ccc(CNc2ccc(N3CCOCC3)cc2)cc1,n,n,n,n,n,n
O=c1[nH]c2ccccc2nc1/C=C/c1ccccc1,n,n,99,n,57,n
C(=N\Nc1nc(-c2ccccn2)nc2ccccc12)/c1ccccc1,x,x,160,n,n,n
Cc1ccc(NC(=O)Cn2c(CCC(=O)O)ccc2-c2cccs2)cc1,n,n,62,n,n,n
COC(=O)C1=C(C)N(c2ccc(OC)cc2)C(C)=C(C(=O)OC)C1c1ccccc1,n,4.9,n,n,n,n
O=C(CN1CCCc2ccccc21)N/N=C/c1ccccc1O,n,n,n,n,47.4,n
CC(=O)c1ccc(-c2nnc(CCC(=O)N3CCCC(C(=O)CC(C)C)C3)o2)s1 (stereo not given),n,n,n,n,n,n
COc1ccc(S(=O)(=O)N2CCN(CC(=O)c3c(N)n(C)c(=O)n(C)c3=O)CC2)cc1OC,n,5.2,x,x,x,x
CC1(C(=O)NS(=O)(=O)c2ccc(F)cc2F)CCN1C(=O)C1(c2ccc(Cl)cc2)CCC1 (stereo not given),n,x,x,x,x,x
Cc1cc(NC(=O)CSc2nc3c(cc2C#N)CCCC3)no1,n,n,71,n,n,n
Cc1cc(C)cc(NC(=O)c2cc(C)n(Cc3cccs3)c2C)c1,n,n,n,n,n,n
CCS(=O)(=O)c1ncc(Cl)c(C(=O)Nc2ccccc2OC)n1,n,n,490,n,n,n
CC1(C)CC2CC(C)(CN2C(=O)COC(=O)c2n[nH]c(=O)c3ccccc23)C1 (stereo not given),n,4.4,n,n,n,n
SMILES,FXN GAA850 act,DAX1 inh,HSF1 activator,HSP90 refold inh,AHR act,HSF1 inhib
O=C(O)c1ccc(NC2=C/C(=N/S(=O)(=O)c3cccs3)c3ccccc3C2=O)cc1,n,n,x,x,x,x
Cn1nc(N)c2c(-c3ccccc3)c(C#N)c(N)nc21,n,n,n,n,n,-68.7
CCCS(=O)(=O)NC(=O)C1(C)CCN(C(=O)Cc2ccc(OC)c(OC)c2)C1 (stereo not given),n,x,x,x,x,x
Clc1ccc(-c2nnc(N3CCCC3)nn2)cc1,n,8.8,n,n,n,n
CC(NC(=O)CSc1ncccc1C(=O)O)C1CC2CCC1C2 (stereo not given),n,5.1,n,n,n,n
CCCNC(=O)c1ccc(COc2cccc3ccccc23)o1,n,n,n,n,n,n
